# Measured values published in PubChem BioAssay.
# Calls of active or inactive are those of the source.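 How the source made its calls, unless noted: active means normalized viability below 100% at a tested concentration; inactive means the rest.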
# Tests used:
# [1] = sensitizers of A549 cells to miR-34 induction, primary screen, imaging, A549 dox-inducible miR-34, nuclei and caspase counts (AID 1347080;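 active means compounds whose cell count with miR-34 switched on is under 0.7 times the count with it off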); settings: A549 miR-34 inducible, Hoechst nuclei count, 48 h
# [2] = survival rescue of mitochondrial mutant cells in low glucose, primary screen, MELAS cybrids, Rieske KO mouse fibroblasts, CellTiter-Glo (AID 1508586;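 active means mean z-score across replicates of 1.96 or higher in either the MELAS or the Rieske mutant cell line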;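 further: z relative to plate mean and SD of compound and empty wells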)
# [3] = ovarian cancer cell viability with rucaparib, profiling panel, oncology-focused library, rucaparib conditional (AID 1508598); settings: patient-derived ovarian cancer cells, CellTiter-Glo viability, 144 h, stronger effect = lower value
# [4] = stronger effect = lower value, cell number ratio, induced over uninduced
# [5] = measured here: relative caspase fold change +Dox/-Dox
# [6] = measured here: total cells with miR-34 induction, stronger effect = lower value
# [7] = measured here: total cells without miR-34 induction
# [8] = MELAS cybrid survival, CellTiter-Glo 48 h, stronger effect = higher value
# [9] = Rieske KO mouse fibroblast survival, CellTiter-Glo 72 h
# [10] = at 0.000305 µM, OCI-C5x cells, with rucaparib 10 µM, 100% = cells with rucaparib alone
# [11] = at 0.000305 µM, OCI-C5x cells, without rucaparib
# [12] = at 0.000305 µM, OCI-P5x cells, with rucaparib 20 µM, 100% = cells with rucaparib alone
# [13] = at 0.000305 µM, OCI-P5x cells, without rucaparib
# [14] = at 0.00122 µM, OCI-C5x cells, with rucaparib 10 µM, 100% = cells with rucaparib alone
# [15] = at 0.00122 µM, OCI-C5x cells, without rucaparib
# [16] = at 0.00122 µM, OCI-P5x cells, with rucaparib 20 µM, 100% = cells with rucaparib alone
# [17] = at 0.00122 µM, OCI-P5x cells, without rucaparib
# [18] = at 0.00488 µM, OCI-C5x cells, with rucaparib 10 µM, 100% = cells with rucaparib alone
# [19] = at 0.00488 µM, OCI-C5x cells, without rucaparib
# [20] = at 0.00488 µM, OCI-P5x cells, with rucaparib 20 µM, 100% = cells with rucaparib alone
# [21] = at 0.00488 µM, OCI-P5x cells, without rucaparib
# [22] = at 0.0195 µM, OCI-C5x cells, with rucaparib 10 µM, 100% = cells with rucaparib alone
# [23] = at 0.0195 µM, OCI-C5x cells, without rucaparib
# [24] = at 0.0195 µM, OCI-P5x cells, with rucaparib 20 µM, 100% = cells with rucaparib alone
# [25] = at 0.0195 µM, OCI-P5x cells, without rucaparib
# [26] = at 0.0781 µM, OCI-C5x cells, with rucaparib 10 µM, 100% = cells with rucaparib alone
# [27] = at 0.0781 µM, OCI-C5x cells, without rucaparib
# [28] = at 0.0781 µM, OCI-P5x cells, with rucaparib 20 µM, 100% = cells with rucaparib alone
# [29] = at 0.0781 µM, OCI-P5x cells, without rucaparib
# [30] = at 0.313 µM, OCI-C5x cells, with rucaparib 10 µM, 100% = cells with rucaparib alone
# [31] = at 0.313 µM, OCI-C5x cells, without rucaparib
# [32] = at 0.313 µM, OCI-P5x cells, with rucaparib 20 µM, 100% = cells with rucaparib alone
# [33] = at 0.313 µM, OCI-P5x cells, without rucaparib
# [34] = at 1.25 µM, OCI-C5x cells, with rucaparib 10 µM, 100% = cells with rucaparib alone
# [35] = at 1.25 µM, OCI-C5x cells, without rucaparib
# [36] = at 1.25 µM, OCI-P5x cells, with rucaparib 20 µM, 100% = cells with rucaparib alone
# [37] = at 1.25 µM, OCI-P5x cells, without rucaparib
# [38] = at 5 µM, OCI-C5x cells, with rucaparib 10 µM, 100% = cells with rucaparib alone
# [39] = at 5 µM, OCI-C5x cells, without rucaparib
# [40] = at 5 µM, OCI-P5x cells, with rucaparib 20 µM, 100% = cells with rucaparib alone
# [41] = at 5 µM, OCI-P5x cells, without rucaparib
smiles,measurement,setting,value
CC(=O)OC1C[C@@H]2CC[C@@H]3[C@@H](CC[C@]4(C)C(OC(C)=O)C([N+]5(C)CCCCC5)C[C@@H]34)[C@@]2(C)CC1[N+]1(C)CCCCC1 (stereo partly drawn),fold change,[1]; [4],0.982 (inactive)
same,fold change,[1]; [5],0.749
same,cell count,[1]; [6],10400
same,cell count,[1]; [7],10600
same,z-score,[2]; [8],-0.344 (inactive)
same,z-score,[2]; [9],0.747
OCCn1cc(-c2ccc3c(c2)CCC3=NO)c(-c2ccncc2)n1,fold change,[1]; [4],1.01 (inactive)
same,fold change,[1]; [5],0.852
same,cell count,[1]; [6],7830
same,cell count,[1]; [7],7730
same,z-score,[2]; [8],-0.459 (inactive)
same,z-score,[2]; [9],0.407
same,viability,[3]; [10],116% (inactive)
same,viability,[3]; [11],107% (inactive)
same,viability,[3]; [12],91.8% (active)
same,viability,[3]; [13],92.8% (active)
same,viability,[3]; [14],114% (inactive)
same,viability,[3]; [15],113% (inactive)
same,viability,[3]; [16],103% (inactive)
same,viability,[3]; [17],92.9% (active)
same,viability,[3]; [18],120% (inactive)
same,viability,[3]; [19],92.1% (active)
same,viability,[3]; [20],103% (inactive)
same,viability,[3]; [21],101% (inactive)
same,viability,[3]; [22],116% (inactive)
same,viability,[3]; [23],121% (inactive)
same,viability,[3]; [24],102% (inactive)
same,viability,[3]; [25],101% (inactive)
same,viability,[3]; [26],115% (inactive)
same,viability,[3]; [27],122% (inactive)
same,viability,[3]; [28],99% (active)
same,viability,[3]; [29],103% (inactive)
same,viability,[3]; [30],118% (inactive)
same,viability,[3]; [31],125% (inactive)
same,viability,[3]; [32],95.5% (active)
same,viability,[3]; [33],93.7% (active)
same,viability,[3]; [34],118% (inactive)
same,viability,[3]; [35],131% (inactive)
same,viability,[3]; [36],90.7% (active)
same,viability,[3]; [37],96.5% (active)
same,viability,[3]; [38],124% (inactive)
same,viability,[3]; [39],137% (inactive)
same,viability,[3]; [40],88.8% (active)
same,viability,[3]; [41],98% (active)
CN(C)CCSSCCNC(=O)C1CCN(C(=O)CSc2ccc(Cl)cc2)CC1,fold change,[1]; [4],0.922 (inactive)
same,fold change,[1]; [5],0.314
same,cell count,[1]; [6],7870
same,cell count,[1]; [7],8530
same,z-score,[2]; [8],-0.0132 (inactive)
same,z-score,[2]; [9],1
same,viability,[3]; [10],118% (inactive)
same,viability,[3]; [11],110% (inactive)
same,viability,[3]; [12],103% (inactive)
same,viability,[3]; [13],95.4% (active)
same,viability,[3]; [14],117% (inactive)
same,viability,[3]; [15],112% (inactive)
same,viability,[3]; [16],102% (inactive)
same,viability,[3]; [17],101% (inactive)
same,viability,[3]; [18],126% (inactive)
same,viability,[3]; [19],112% (inactive)
same,viability,[3]; [20],109% (inactive)
same,viability,[3]; [21],103% (inactive)
same,viability,[3]; [22],122% (inactive)
same,viability,[3]; [23],105% (inactive)
same,viability,[3]; [24],106% (inactive)
same,viability,[3]; [25],100% (active)
same,viability,[3]; [26],129% (inactive)
same,viability,[3]; [27],112% (inactive)
same,viability,[3]; [28],103% (inactive)
same,viability,[3]; [29],95.1% (active)
same,viability,[3]; [30],124% (inactive)
same,viability,[3]; [31],91.9% (active)
same,viability,[3]; [32],98.4% (active)
same,viability,[3]; [33],89.4% (active)
same,viability,[3]; [34],120% (inactive)
same,viability,[3]; [35],112% (inactive)
same,viability,[3]; [36],93.2% (active)
same,viability,[3]; [37],90.1% (active)
same,viability,[3]; [38],137% (inactive)
same,viability,[3]; [39],140% (inactive)
same,viability,[3]; [40],88.3% (active)
same,viability,[3]; [41],87.3% (active)
CCOC(=O)c1[nH]c2cc(Cl)ccc2c1C(C(=O)NC(C)(C)C)N(C=O)Cc1ccc(Cl)cc1 (stereo not drawn),fold change,[1]; [4],0.989 (inactive)
same,fold change,[1]; [5],0.584
same,cell count,[1]; [6],2750
same,cell count,[1]; [7],2780
same,z-score,[2]; [8],-0.405 (inactive)
same,z-score,[2]; [9],-1.07
same,viability,[3]; [10],118% (inactive)
same,viability,[3]; [11],105% (inactive)
same,viability,[3]; [12],75.1% (active)
same,viability,[3]; [13],82% (active)
same,viability,[3]; [14],112% (inactive)
same,viability,[3]; [15],113% (inactive)
same,viability,[3]; [16],66.5% (active)
same,viability,[3]; [17],73% (active)
same,viability,[3]; [18],113% (inactive)
same,viability,[3]; [19],104% (inactive)
same,viability,[3]; [20],67.1% (active)
same,viability,[3]; [21],64.8% (active)
same,viability,[3]; [22],110% (inactive)
same,viability,[3]; [23],116% (inactive)
same,viability,[3]; [24],69.4% (active)
same,viability,[3]; [25],63.9% (active)
same,viability,[3]; [26],114% (inactive)
same,viability,[3]; [27],102% (inactive)
same,viability,[3]; [28],96.7% (active)
same,viability,[3]; [29],103% (inactive)
same,viability,[3]; [30],108% (inactive)
same,viability,[3]; [31],106% (inactive)
same,viability,[3]; [32],99.6% (active)
same,viability,[3]; [33],99.6% (active)
same,viability,[3]; [34],111% (inactive)
same,viability,[3]; [35],105% (inactive)
same,viability,[3]; [36],103% (inactive)
same,viability,[3]; [37],102% (inactive)
same,viability,[3]; [38],116% (inactive)
same,viability,[3]; [39],120% (inactive)
same,viability,[3]; [40],62% (active)
same,viability,[3]; [41],101% (inactive)
CN(CC(=O)N(Cc1ccc(C2CCCCC2)cc1)c1ccc(C(=O)O)cc1)S(=O)(=O)c1c(F)c(F)c(F)c(F)c1F,fold change,[1]; [4],0.95 (inactive)
same,fold change,[1]; [5],0.314
same,cell count,[1]; [6],3920
same,cell count,[1]; [7],4130
same,z-score,[2]; [8],1.94 (inactive)
same,z-score,[2]; [9],0.483
same,viability,[3]; [10],114% (inactive)
same,viability,[3]; [11],111% (inactive)
same,viability,[3]; [12],97.3% (active)
same,viability,[3]; [13],102% (inactive)
same,viability,[3]; [14],115% (inactive)
same,viability,[3]; [15],111% (inactive)
same,viability,[3]; [16],96% (active)
same,viability,[3]; [17],102% (inactive)
same,viability,[3]; [18],119% (inactive)
same,viability,[3]; [19],111% (inactive)
same,viability,[3]; [20],92.6% (active)
same,viability,[3]; [21],97.4% (active)
same,viability,[3]; [22],118% (inactive)
same,viability,[3]; [23],112% (inactive)
same,viability,[3]; [24],97.6% (active)
same,viability,[3]; [25],95.6% (active)
same,viability,[3]; [26],126% (inactive)
same,viability,[3]; [27],116% (inactive)
same,viability,[3]; [28],93.1% (active)
same,viability,[3]; [29],94.2% (active)
same,viability,[3]; [30],115% (inactive)
same,viability,[3]; [31],111% (inactive)
same,viability,[3]; [32],94.9% (active)
same,viability,[3]; [33],95.1% (active)
same,viability,[3]; [34],114% (inactive)
same,viability,[3]; [35],107% (inactive)
same,viability,[3]; [36],8.63% (active)
same,viability,[3]; [37],75.3% (active)
same,viability,[3]; [38],3.43% (active)
same,viability,[3]; [39],2.98% (active)
same,viability,[3]; [40],0.394% (active)
same,viability,[3]; [41],0.691% (active)
